Columns and labels:
Conditions in all cases: 0.5 µM; time after treatment 48 h; PC9 signalome
PC9 [1] = test: AKT reporter activity score (signed KS statistic vs DMSO) (signed KS statistic (-1 to 1)); higher = stronger activation of the pathway reporter relative to DMSO
PC9 [2] = test: RAR reporter activity score (signed KS statistic vs DMSO) (signed KS statistic (-1 to 1)); higher = stronger activation of the pathway reporter relative to DMSO
PC9 [3] = test: PKC reporter activity score (signed KS statistic vs DMSO) (signed KS statistic (-1 to 1)); higher = stronger activation of the pathway reporter relative to DMSO
PC9 [4] = test: PKA reporter activity score (signed KS statistic vs DMSO) (signed KS statistic (-1 to 1)); higher = stronger activation of the pathway reporter relative to DMSO
PC9 [5] = test: p38 reporter activity score (signed KS statistic vs DMSO) (signed KS statistic (-1 to 1)); higher = stronger activation of the pathway reporter relative to DMSO
PC9 [6] = test: HIF reporter activity score (signed KS statistic vs DMSO) (signed KS statistic (-1 to 1)); higher = stronger activation of the pathway reporter relative to DMSO
PC9 [7] = test: ERK reporter activity score (signed KS statistic vs DMSO) (signed KS statistic (-1 to 1)); higher = stronger activation of the pathway reporter relative to DMSO
PC9 [8] = test: JNK reporter activity score (signed KS statistic vs DMSO) (signed KS statistic (-1 to 1)); higher = stronger activation of the pathway reporter relative to DMSO
PC9 [9] = test: WNT reporter activity score (signed KS statistic vs DMSO) (signed KS statistic (-1 to 1)); higher = stronger activation of the pathway reporter relative to DMSO
PC9 [10] = test: NFkB reporter activity score (signed KS statistic vs DMSO) (signed KS statistic (-1 to 1)); higher = stronger activation of the pathway reporter relative to DMSO
PC9 [11] = test: YAP/TAZ reporter activity score (signed KS statistic vs DMSO) (signed KS statistic (-1 to 1)); higher = stronger activation of the pathway reporter relative to DMSO

CC[C@@H]1/C=C/C=C/C[C@H](C)[C@H](O)[C@](C)(O)C(=O)[C@H](C)[C@@H](O)[C@H](C)C(=O)[C@H](C)[C@@H](O)[C@H](C)/C=C/C(=O)O[C@H]2[C@@H](C)[C@@H](CC1)O[C@@]1(CC[C@@H](C)[C@@H](C[C@H](C)O)O1)[C@@H]2C [Oligomycin A]
AKT reporter activity score (PC9 [1]): -0.252
RAR reporter activity score (PC9 [2]): 0.0549
PKC reporter activity score (PC9 [3]): 0.0686
PKA reporter activity score (PC9 [4]): -0.0505
p38 reporter activity score (PC9 [5]): -0.305
HIF reporter activity score (PC9 [6]): 0.335
ERK reporter activity score (PC9 [7]): 0.114
JNK reporter activity score (PC9 [8]): 0.0667
WNT reporter activity score (PC9 [9]): 0.138
NFkB reporter activity score (PC9 [10]): 0.0911
YAP/TAZ reporter activity score (PC9 [11]): 0.161
